# In all, about 2,900 compounds were measured (“NF-kB SEAP reporter activity, fold change vs agonist alone”: median about 0.99, highest 2% from about 2.6 on). The entries come from a sample that favours the highest values as a whole.
# Legend:
# RAW-Dual [1] = experiment: NF-kB SEAP reporter activity, fold change vs agonist alone; cytotoxicity flag (confluency mask): not cytotoxic; higher = enhanced NF-kB activity
# In short: (§1)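 Library stock was pin-tooled at 50 nL into 384-well plates of RAW-Dual macrophages (50,000 cells/well, DMEM), followed 1 h later by a PRR agonist, and the cells were kept at 37 °C, 5% CO2. Supernatant collected after 20 hours was read for IRF by QuantiLuc luminescence and for NF-κB by QuantiBlue absorbance at 620 nm. Reporter activity is fold change over agonist-alone wells, and a well counted as cytotoxic when its IncuCyte confluency was below 70% of agonist controls in both mask sets.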
# RAW-Dual [2] = experiment: NF-kB SEAP reporter activity, fold change vs agonist alone; higher = enhanced NF-kB activity
# In short: as §1
# RAW-Dual [3] = experiment: NF-kB SEAP reporter activity, fold change vs agonist alone; cytotoxicity flag (confluency mask): cytotoxic (confluency <70% of control); higher = enhanced NF-kB activity
# In short: as §1
# [4] = agonist: ODN 1826 (TLR9) 0.5 ug/mL
# [5] = agonist: Pam2CSK4 (TLR2/6) 0.1 ug/mL
# [6] = agonist: Pam3CSK4 (TLR2/1) 0.1 ug/mL
# [7] = library stock concentration (final ~1000-fold dilution): 10 mM, cytotoxicity flag (confluency mask): not cytotoxic, agonist: Imiquimod (TLR7) […]
# [8] = library stock concentration (final ~1000-fold dilution): 10 mM, cytotoxicity flag (confluency mask): not cytotoxic, agonist: MPLA (TLR4) […]
# [9] = library stock concentration (final ~1000-fold dilution): 10 mM, cytotoxicity flag (confluency mask): cytotoxic (confluency <70% of control), agonist: Imiquimod (TLR7) […]
# [10] = library stock concentration (final ~1000-fold dilution): 10 mM, cytotoxicity flag (confluency mask): cytotoxic (confluency <70% of control), agonist: MPLA (TLR4) […]
# [11] = library stock concentration (final ~1000-fold dilution): 2 mM, cytotoxicity flag (confluency mask): not cytotoxic, agonist: Imiquimod (TLR7) […]
# [12] = library stock concentration (final ~1000-fold dilution): 2 mM, cytotoxicity flag (confluency mask): not cytotoxic, agonist: MPLA (TLR4) […]
structure (smiles),measurement,setting,value
CC(C)CC(NC(=O)CNC(=O)c1cc(Cl)ccc1Cl)B1OC(=O)CC(CC(=O)O)(C(=O)O)O1 (stereo unspecified) (library stock concentration (final ~1000-fold dilution): 10 mM),NF-kB SEAP reporter activity,RAW-Dual [1]; agonist: LPS (TLR4) 0.1 ug/mL,0.585
same,NF-kB SEAP reporter activity,RAW-Dual [1]; [4],0.938
same,NF-kB SEAP reporter activity,RAW-Dual [1]; [5],0.905
same,NF-kB SEAP reporter activity,RAW-Dual [1]; [6],0.999
CC(C)CC(NC(=O)CNC(=O)c1cc(Cl)ccc1Cl)B1OC(=O)CC(CC(=O)O)(C(=O)O)O1 (stereo unspecified),NF-kB SEAP reporter activity,RAW-Dual [2]; [7],0.956
same,NF-kB SEAP reporter activity,RAW-Dual [2]; [8],0.913
O=c1nc(N2CCOCC2)oc2c(-c3cccc4c3sc3ccccc34)cccc12 (library stock concentration (final ~1000-fold dilution): 10 mM),NF-kB SEAP reporter activity,RAW-Dual [1]; agonist: LPS (TLR4) 0.1 ug/mL,3.45
same,NF-kB SEAP reporter activity,RAW-Dual [1]; [4],1.08
same,NF-kB SEAP reporter activity,RAW-Dual [1]; [5],0.718
same,NF-kB SEAP reporter activity,RAW-Dual [1]; [6],1.38
O=c1nc(N2CCOCC2)oc2c(-c3cccc4c3sc3ccccc34)cccc12,NF-kB SEAP reporter activity,RAW-Dual [2]; [7],1.1
same,NF-kB SEAP reporter activity,RAW-Dual [2]; [8],1.85
O=c1cc(N2CCOCC2)oc2c(-c3cccc4c3sc3ccccc34)cccc12 (library stock concentration (final ~1000-fold dilution): 2 mM),NF-kB SEAP reporter activity,RAW-Dual [1]; agonist: LPS (TLR4) 0.1 ug/mL,5.39
same,NF-kB SEAP reporter activity,RAW-Dual [1]; [4],1.43
same,NF-kB SEAP reporter activity,RAW-Dual [1]; [5],1.05
same,NF-kB SEAP reporter activity,RAW-Dual [1]; [6],2.43
O=c1cc(N2CCOCC2)oc2c(-c3ccccc3)cccc12,NF-kB SEAP reporter activity,RAW-Dual [2]; [9],1.07
same,NF-kB SEAP reporter activity,RAW-Dual [2]; [10],1.63
O=c1cc(N2CCOCC2)oc2c(-c3cccc4c3sc3ccccc34)cccc12,NF-kB SEAP reporter activity,RAW-Dual [2]; [11],1.46
same,NF-kB SEAP reporter activity,RAW-Dual [2]; [12],2.31
O=c1cc(N2CCOCC2)oc2c1ccc1ccccc12 (library stock concentration (final ~1000-fold dilution): 2 mM),NF-kB SEAP reporter activity,RAW-Dual [1]; agonist: LPS (TLR4) 0.1 ug/mL,1.12
same,NF-kB SEAP reporter activity,RAW-Dual [1]; [4],1
same,NF-kB SEAP reporter activity,RAW-Dual [1]; [5],0.982
same,NF-kB SEAP reporter activity,RAW-Dual [1]; [6],1.07
O=c1cc(N2CCOCC2)oc2c1ccc1ccccc12,NF-kB SEAP reporter activity,RAW-Dual [2]; [11],1.04
same,NF-kB SEAP reporter activity,RAW-Dual [2]; [12],0.989
O=c1cc(N2CCOCC2)oc2c(-c3ccccc3)cccc12 (library stock concentration (final ~1000-fold dilution): 10 mM),NF-kB SEAP reporter activity,RAW-Dual [3]; agonist: LPS (TLR4) 0.1 ug/mL,1.81
same,NF-kB SEAP reporter activity,RAW-Dual [3]; [4],1.34
same,NF-kB SEAP reporter activity,RAW-Dual [3]; [5],0.984
same,NF-kB SEAP reporter activity,RAW-Dual [3]; [6],1.19
CC(=O)N1CCCC1C(=O)NC(Cc1c[nH]cn1)C(=O)NC(CO)C(=O)NC(CS)C(=O)NC(CC(N)=O)C(N)=O (stereo unspecified) (library stock concentration (final ~1000-fold dilution): 10 mM water),NF-kB SEAP reporter activity,RAW-Dual [1]; agonist: LPS (TLR4) 0.1 ug/mL,1.15
same,NF-kB SEAP reporter activity,RAW-Dual [1]; [4],1.22
same,NF-kB SEAP reporter activity,RAW-Dual [1]; [5],1.19
same,NF-kB SEAP reporter activity,RAW-Dual [1]; [6],1.02
CC(=O)N1CCCC1C(=O)NC(Cc1c[nH]cn1)C(=O)NC(CO)C(=O)NC(CS)C(=O)NC(CC(N)=O)C(N)=O (stereo unspecified),NF-kB SEAP reporter activity,"RAW-Dual [2]; library stock concentration (final ~1000-fold dilution): 10 mM water, cytotoxicity flag (confluency mask): not cytotoxic, agonist: Imiquimod (TLR7) […]",0.979
same,NF-kB SEAP reporter activity,"RAW-Dual [2]; library stock concentration (final ~1000-fold dilution): 10 mM water, cytotoxicity flag (confluency mask): not cytotoxic, agonist: MPLA (TLR4) […]",1.06
CC(C)COc1ccc(CNC(=O)N(Cc2ccc(F)cc2)C2CCN(C)CC2)cc1.CC(C)COc1ccc(CNC(=O)N(Cc2ccc(F)cc2)C2CCN(C)CC2)cc1.O=C(O)C(O)C(O)C(=O)O (library stock concentration (final ~1000-fold dilution): 10 mM),NF-kB SEAP reporter activity,RAW-Dual [3]; agonist: LPS (TLR4) 0.1 ug/mL,0.205
same,NF-kB SEAP reporter activity,RAW-Dual [3]; [4],0.239
same,NF-kB SEAP reporter activity,RAW-Dual [3]; [5],0.0981
same,NF-kB SEAP reporter activity,RAW-Dual [3]; [6],0.143
CC(C)COc1ccc(CNC(=O)N(Cc2ccc(F)cc2)C2CCN(C)CC2)cc1.CC(C)COc1ccc(CNC(=O)N(Cc2ccc(F)cc2)C2CCN(C)CC2)cc1.O=C(O)C(O)C(O)C(=O)O,NF-kB SEAP reporter activity,RAW-Dual [2]; [9],0.496
same,NF-kB SEAP reporter activity,RAW-Dual [2]; [10],1.23
CCNC1=NC2C(OC(CO)C(O)C2O)S1 (stereo unspecified) (library stock concentration (final ~1000-fold dilution): 10 mM),NF-kB SEAP reporter activity,RAW-Dual [1]; agonist: LPS (TLR4) 0.1 ug/mL,1.15
same,NF-kB SEAP reporter activity,RAW-Dual [1]; [4],1.17
same,NF-kB SEAP reporter activity,RAW-Dual [1]; [5],1.04
same,NF-kB SEAP reporter activity,RAW-Dual [1]; [6],1.5
CCNC1=NC2C(OC(CO)C(O)C2O)S1 (stereo unspecified),NF-kB SEAP reporter activity,RAW-Dual [2]; [7],1
same,NF-kB SEAP reporter activity,RAW-Dual [2]; [8],1.17
CC/C(=C(\c1ccc(O)cc1)c1ccc(OCCNC)cc1)c1ccccc1.Cl,NF-kB SEAP reporter activity,RAW-Dual [2]; [9],0.387
same,NF-kB SEAP reporter activity,RAW-Dual [2]; [10],0.632
CC/C(=C(\c1ccc(O)cc1)c1ccc(OCCNC)cc1)c1ccccc1.Cl (library stock concentration (final ~1000-fold dilution): 10 mM),NF-kB SEAP reporter activity,RAW-Dual [3]; agonist: LPS (TLR4) 0.1 ug/mL,0.354
same,NF-kB SEAP reporter activity,RAW-Dual [3]; [4],0.211
same,NF-kB SEAP reporter activity,RAW-Dual [3]; [5],0.157
same,NF-kB SEAP reporter activity,RAW-Dual [3]; [6],0.135
O=C(c1ccc(Oc2ccccc2)cc1Cl)c1c[nH]c2ncnc(NC3CCC(CO)OC3)c12 (stereo unspecified),NF-kB SEAP reporter activity,RAW-Dual [2]; [9],0.133
same,NF-kB SEAP reporter activity,RAW-Dual [2]; [10],0.252
O=C(c1ccc(Oc2ccccc2)cc1Cl)c1c[nH]c2ncnc(NC3CCC(CO)OC3)c12 (stereo unspecified) (library stock concentration (final ~1000-fold dilution): 10 mM),NF-kB SEAP reporter activity,RAW-Dual [3]; agonist: LPS (TLR4) 0.1 ug/mL,0.431
same,NF-kB SEAP reporter activity,RAW-Dual [3]; [4],0.161
same,NF-kB SEAP reporter activity,RAW-Dual [3]; [5],0.293
same,NF-kB SEAP reporter activity,RAW-Dual [3]; [6],0.129
Cc1cc(N2CC(C)NC(C)C2)ncc1-c1ccc(-c2nc3c(ccn3C)c(=O)[nH]2)cc1 (stereo unspecified) (library stock concentration (final ~1000-fold dilution): 10 mM),NF-kB SEAP reporter activity,RAW-Dual [1]; agonist: LPS (TLR4) 0.1 ug/mL,2.18
same,NF-kB SEAP reporter activity,RAW-Dual [1]; [4],0.278
same,NF-kB SEAP reporter activity,RAW-Dual [1]; [5],1.38
same,NF-kB SEAP reporter activity,RAW-Dual [1]; [6],1.63
Cc1cc(N2CC(C)NC(C)C2)ncc1-c1ccc(-c2nc3c(ccn3C)c(=O)[nH]2)cc1 (stereo unspecified),NF-kB SEAP reporter activity,RAW-Dual [2]; [7],1.14
same,NF-kB SEAP reporter activity,RAW-Dual [2]; [8],2.01
CCC(=O)N1CCN(c2ccc(-n3c(=O)ccc4cnc5ccc(-c6cnc7ccccc7c6)cc5c43)cc2C(F)(F)F)CC1,NF-kB SEAP reporter activity,RAW-Dual [2]; [11],0.44
same,NF-kB SEAP reporter activity,RAW-Dual [2]; [12],1.51
COc1ccc(-c2ccc3ncc4c(c3c2)n(-c2ccc(N3CCNCC3)c(C(F)(F)F)c2)c(=O)n4C)cn1.O=C(O)/C=C\C(=O)O (library stock concentration (final ~1000-fold dilution): 10 mM),NF-kB SEAP reporter activity,RAW-Dual [3]; agonist: LPS (TLR4) 0.1 ug/mL,0.236
same,NF-kB SEAP reporter activity,RAW-Dual [3]; [4],0.205
same,NF-kB SEAP reporter activity,RAW-Dual [3]; [5],0.085
same,NF-kB SEAP reporter activity,RAW-Dual [3]; [6],0.217
CCC(=O)N1CCN(c2ccc(-n3c(=O)ccc4cnc5ccc(-c6cnc7ccccc7c6)cc5c43)cc2C(F)(F)F)CC1 (library stock concentration (final ~1000-fold dilution): 2 mM),NF-kB SEAP reporter activity,RAW-Dual [1]; agonist: LPS (TLR4) 0.1 ug/mL,1.55
same,NF-kB SEAP reporter activity,RAW-Dual [1]; [4],1.02
same,NF-kB SEAP reporter activity,RAW-Dual [1]; [5],0.421
same,NF-kB SEAP reporter activity,RAW-Dual [1]; [6],0.629

# Source: the supplement of paper PMC10037445
